From PubChem BioAssay AID1159580 (chemical genetic matrix, 2015)
The campaign covered roughly 5,500 compounds. About 2,000 (36%) were called active. Another 18% or so got no clear call; they are omitted. No stated cut-off is given here; in the data, active means normalized growth mostly below about 0.91 (no sharp cut-off); inconclusive means no clear call, values can overlap the other calls; inactive means mostly above about 0.92. The list shows a part of the results.

Assay: chemical genetic growth profiling, strain panel (AID 1159580);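 further: tested at 20 µM; growth read once vehicle control cultures reached saturation at 30 °C; 1 = growth at the plate median or of vehicle wells; lower values mean less growth of the strain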
Conditions: growth OD

Measured: normalized growth

O=C1OCCN1/N=C\c1ccc([N+](=O)[O-])o1
active: S. cerevisiae deletion strains, locus YLR039C, strain RIC1, hits give low values 0.657 | S. cerevisiae deletion strains, locus YLR268W, strain sec22, hits give low values 0.831 | S. cerevisiae deletion strains, locus YML032C, strain rad52, hits give low values 0.494 | S. cerevisiae deletion strains, locus YMR058W, strain fet3, hits give low values 0.79 | S. cerevisiae deletion strains, locus YNL153C, strain GIM3, hits give low values 0.842 | S. cerevisiae deletion strains, locus YNL248C, strain rpa49, hits give low values 0.84 | S. cerevisiae deletion strains, locus YNL250W, strain rad50, hits give low values 0.713 | S. cerevisiae deletion strains, locus YNR052C, strain pop2, hits give low values 0.899 | S. cerevisiae deletion strains, locus YOR184W, strain ser1, hits give low values 0.862 | S. cerevisiae deletion strains, locus YOR231W, strain MKK1, hits give low values 0.777 | S. cerevisiae deletion strains, strain wtn01, hits give low values 0.87
inactive: S. cerevisiae deletion strains, locus YJR075W, strain HOC1, hits give low values 0.981 | S. cerevisiae deletion strains, locus YKL009W, strain mrt4, hits give low values 0.915 | S. cerevisiae deletion strains, locus YKL068W, hits give low values 0.999 | S. cerevisiae deletion strains, locus YKL085W, strain MDH1 (second series), hits give low values 0.99 | S. cerevisiae deletion strains, locus YKL085W, strain MDH1, hits give low values 0.99 | S. cerevisiae deletion strains, locus YKL160W, strain elf1, hits give low values 0.984 | S. cerevisiae deletion strains, locus YKR001C, strain vps1, hits give low values 0.938 | S. cerevisiae deletion strains, locus YKR026C, strain gcn3, hits give low values 1 | S. cerevisiae deletion strains, locus YKR091W, strain srl3, hits give low values 0.997 | S. cerevisiae deletion strains, locus YLL001W, strain dnm1, hits give low values 0.978 | S. cerevisiae deletion strains, locus YLL026W, hits give low values 0.988 | S. cerevisiae deletion strains, locus YLL041C, strain sdh2, hits give low values 1 | S. cerevisiae deletion strains, locus YLR027C, strain aat2, hits give low values 0.955 | S. cerevisiae deletion strains, locus YLR058C, strain SHM2, hits give low values 0.967 | S. cerevisiae deletion strains, locus YLR102C, strain apc9, hits give low values 0.988 | S. cerevisiae deletion strains, locus YLR113W, strain HOG1, hits give low values 0.869 | S. cerevisiae deletion strains, locus YLR221C, strain rsa3, hits give low values 0.975 | S. cerevisiae deletion strains, locus YLR258W, strain gsy2, hits give low values 0.976 | S. cerevisiae deletion strains, locus YLR262C, strain YPT6 (second series), hits give low values 0.888 | S. cerevisiae deletion strains, locus YLR262C, strain YPT6, hits give low values 0.683 | S. cerevisiae deletion strains, locus YLR320W, strain mms22, hits give low values 0.956 | S. cerevisiae deletion strains, locus YLR330W, strain CHS5, hits give low values 1 | S. cerevisiae deletion strains, locus YLR342W, strain FKS1 (second series), hits give low values 0.943 | S. cerevisiae deletion strains, locus YLR342W, strain FKS1, hits give low values 1 | S. cerevisiae deletion strains, locus YLR357W, strain rsc2, hits give low values 1.03 | S. cerevisiae deletion strains, locus YLR370C, strain arc18, hits give low values 0.942 | S. cerevisiae deletion strains, locus YLR371W, strain rom2, hits give low values 0.99 | S. cerevisiae deletion strains, locus YLR384C, strain iki3, hits give low values 1 | S. cerevisiae deletion strains, locus YLR418C, strain cdc73, hits give low values 0.847 | S. cerevisiae deletion strains, locus YML016C, strain PPZ1, hits give low values 0.987 | S. cerevisiae deletion strains, locus YML120C, strain ndi1, hits give low values 0.965 | S. cerevisiae deletion strains, locus YML124C, strain tub3, hits give low values 1.01 | S. cerevisiae deletion strains, locus YMR078C, strain ctf18, hits give low values 0.976 | S. cerevisiae deletion strains, locus YMR125W, strain sto1, hits give low values 0.93 | S. cerevisiae deletion strains, locus YMR129W, hits give low values 1 | S. cerevisiae deletion strains, locus YMR205C, strain PFK2, hits give low values 1.02 | S. cerevisiae deletion strains, locus YMR223W, strain ubp8, hits give low values 0.91 | S. cerevisiae deletion strains, locus YMR231W, strain pep5, hits give low values 0.998 | S. cerevisiae deletion strains, locus YMR307W, strain GAS1, hits give low values 0.761 | S. cerevisiae deletion strains, locus YNL067W, strain RPL9B, hits give low values 0.97 | S. cerevisiae deletion strains, locus YNL071W, strain lat1, hits give low values 0.997 | S. cerevisiae deletion strains, locus YNL128W, strain TEP1, hits give low values 0.997 | S. cerevisiae deletion strains, locus YNL183C, strain NPR1, hits give low values 0.848 | S. cerevisiae deletion strains, locus YNL209W, strain ssb2, hits give low values 0.979 | S. cerevisiae deletion strains, locus YNL233W, strain BNI4, hits give low values 0.987 | S. cerevisiae deletion strains, locus YNL271C, strain bni1, hits give low values 0.978 | S. cerevisiae deletion strains, locus YNL298W, strain CLA4, hits give low values 0.95 | S. cerevisiae deletion strains, locus YNL307C, strain MCK1, hits give low values 0.955 | S. cerevisiae deletion strains, locus YNL322C, strain KRE1 (second series), hits give low values 0.992 | S. cerevisiae deletion strains, locus YNL322C, strain KRE1, hits give low values 0.999 | S. cerevisiae deletion strains, locus YNR049C, strain mso1, hits give low values 1.02 | S. cerevisiae deletion strains, locus YOL006C, strain TOP1, hits give low values 0.891 | S. cerevisiae deletion strains, locus YOL012C, strain htz1 1.16 | S. cerevisiae deletion strains, locus YOL147C, strain pex11, hits give low values 0.991 | S. cerevisiae deletion strains, locus YOR001W, strain rrp6, hits give low values 0.904 | S. cerevisiae deletion strains, locus YOR061W, strain CKA2, hits give low values 0.988 | S. cerevisiae deletion strains, locus YOR069W, strain VPS5, hits give low values 0.992 | S. cerevisiae deletion strains, locus YOR070C, strain gyp1, hits give low values 1.01 | S. cerevisiae deletion strains, locus YOR080W, strain dia2, hits give low values 0.986 | S. cerevisiae deletion strains, locus YOR083W, strain WHI5, hits give low values 0.962 | S. cerevisiae deletion strains, locus YOR106W, strain vam3, hits give low values 0.938 | S. cerevisiae deletion strains, locus YOR136W, strain idh2, hits give low values 0.959 | S. cerevisiae deletion strains, locus YOR144C, strain elg1, hits give low values 0.969 | S. cerevisiae deletion strains, locus YOR265W, strain rbl2, hits give low values 0.997 | S. cerevisiae deletion strains, locus YOR270C, strain vph1, hits give low values 0.92 | S. cerevisiae deletion strains, locus YOR290C, strain snf2, hits give low values 0.912 | S. cerevisiae deletion strains, locus YOR316C, strain cot1, hits give low values 0.999 | S. cerevisiae deletion strains, locus YPL051W, strain arl3, hits give low values 0.943 | S. cerevisiae deletion strains, locus YPL055C, strain LGE1, hits give low values 0.882 | S. cerevisiae deletion strains, locus YPL078C, strain atp4, hits give low values 0.932 | S. cerevisiae deletion strains, locus YPL106C, strain sse1, hits give low values 0.889 | S. cerevisiae deletion strains, locus YPL240C, strain hsp82, hits give low values 1.01 | S. cerevisiae deletion strains, locus YPL241C, strain CIN2, hits give low values 0.988 | S. cerevisiae deletion strains, locus YPL256C, strain CLN2, hits give low values 0.909 | S. cerevisiae deletion strains, locus YPR119W, strain clb2, hits give low values 0.989 | S. cerevisiae deletion strains, locus YPR141C, strain kar3, hits give low values 0.993 | S. cerevisiae deletion strains, locus YPR163C, strain tif3, hits give low values 0.993 | S. cerevisiae deletion strains, locus YPR167C, strain met16, hits give low values 0.986 | S. cerevisiae strains, strain wild type, hits give low values 0.99
